Source: PubChem (National Center for Advancing Translational Sciences (NCATS))
D2 ag-1: agonists of human D2 dopamine receptor (beta-arrestin); 0.084% of 360,000 active; DiscoveRx PathHunter D2 beta-arrestin, luminescence, 90 min; 100% = 57 uM dopamine signal; activation, % (no concentration beside the values); in the data active means activation above about 40%; inconclusive means between about 15% and that limit
Target sequence (P14416 whole entry, looked up): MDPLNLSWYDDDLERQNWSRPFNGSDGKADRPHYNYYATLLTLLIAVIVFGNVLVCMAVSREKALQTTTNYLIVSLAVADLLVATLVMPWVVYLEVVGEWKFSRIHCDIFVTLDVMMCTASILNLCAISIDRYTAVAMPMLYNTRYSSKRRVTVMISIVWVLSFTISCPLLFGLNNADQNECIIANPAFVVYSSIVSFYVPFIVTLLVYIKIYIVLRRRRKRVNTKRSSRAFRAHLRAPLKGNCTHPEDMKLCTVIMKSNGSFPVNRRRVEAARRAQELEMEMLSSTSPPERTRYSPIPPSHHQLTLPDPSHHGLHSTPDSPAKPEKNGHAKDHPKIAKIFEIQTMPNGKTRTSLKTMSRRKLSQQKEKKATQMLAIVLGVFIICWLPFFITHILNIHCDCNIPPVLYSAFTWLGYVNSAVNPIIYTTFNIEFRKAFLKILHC
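DiscoveRx PathHunter D2 beta-arrestin cells (2,100/well) attached overnight, then compound-stimulated 90 min at 37 C in HBSS/10 mM HEPES/0.1% Tween-20 buffer; beta-galactosidase complementation read by luminescence after 1 h at ambient temperature. Dopamine 57 uM final (EC100) as control.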
D2 PAM-1: human D2 receptor positive allosteric modulation | P14416 | DiscoveRx D2 beta-arrestin cells, luminescence, 90 min; 100% = 57 uM dopamine signal | potentiation, % (test concentration not listed) | 0.23% of 360,000 active | AID 624464; in the data active means potentiation above about 50%; inconclusive means mostly about 30% to 49%
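D2 cells co-treated with compound plus 50 nM dopamine (EC20) for 90 min at 37 deg C to detect potentiation. Beta-arrestin recruitment was read as enzyme-fragment luminescence after 1 h at ambient temperature. Full response was set by 57 uM dopamine.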
D2 ag-2: agonists of human D2 dopamine receptor; activation, % at 2 µM; HEK293 T-REx D2 cells, calcium flux agonist mode; 0.53% of 340,000 active; AID 485358; P14416;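 active means activation over 3 SD above normal in the single-dose calcium agonist read, cut at about 30% in these data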; further: 0% is about no effect
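Calcium-flux readout, 1 cycle/sec over 180 s following compound pin transfer, in inducible HEK293 Trex D2 cells (force-coupled); dopamine controls included. Positive calcium responses during this window marked compounds as potential agonists.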
D2 antagonist: antagonizes the human D2 dopamine receptor; 2% of 340,000 active; AID 485344; inhibition, % at 10 µM; HEK293 TREx D2 cells, calcium flux, dopamine EC80; P14416; in the data active means inhibition above about 30%; inactive means below that, where a call was filed; further: 0% is about no effect
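Antagonism is scored as inhibition of an EC80 dopamine-evoked calcium signal in a force-coupled, tetracycline-inducible HEK293 T-REx D2 line, with compound present 180 s before agonist.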
D2 PAM-2: positive allosteric modulators of human D2 dopamine receptor; P14416; HEK293 T-REx D2, calcium flux, EC20 dopamine potentiation; potentiation, % at 10 µM; 0.34% of 340,000 active; AID 485347;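 active means potentiation over 3 SD above the plate norm, cut at about 30% in these data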; further: 0% is about no effect
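Tetracycline-induced Hek293 Trex D2 cells, force-coupled to calcium, loaded with no-wash calcium dye. Compound added with 180 s kinetic read for agonism, then EC20 dopamine and a further 180 s read for potentiation.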
The depositor's hits bear a star; ! = a repeat was not active. Only some compounds are listed: those with a hit (about 2.4% of all), similar ones and a draw of the others.

Results for O=C(CCCN1CCC(c2ccccc2)C1)c1ccc2c(c1)OCCO2 (stereo unspecified) ?
D2 ag-1: -1; D2 PAM-1: -30; D2 ag-2: 3; D2 antagonist: 79*; D2 PAM-2: -23

How did COC(=O)CC1(C(=O)OC)Nc2cc(Cl)c(Cl)cc2S(=O)(=O)N1O (stereo unspecified) do in these assays?
D2 ag-1: 10; D2 PAM-1: -12

Results for O=C(NCc1ccc(F)cc1)c1cc(C2CCCN(C(=O)c3ccc4ccccc4c3)C2)on1 (stereo unspecified) ?
D2 ag-1: -3; D2 PAM-1: -10

What do the screens show for `CCOc1ccc(-c2cc(C(=O)Oc3ccc(C#N)cc3)no2)cc1`?
D2 ag-2: 1; D2 PAM-2: 7

What do the screens show for `O=C(c1ccccc1)c1ccc(Cn2cc(CCCO)nn2)cc1`?
D2 ag-1: -1; D2 PAM-1: -12; D2 ag-2: -1; D2 antagonist: 5; D2 PAM-2: 6

Results for COc1cccc(NCc2ccc([N+](=O)[O-])s2)c1 ?
D2 ag-1: 10; D2 PAM-1: 50*; D2 ag-2: 0; D2 antagonist: -29; D2 PAM-2: 19

What do the screens show for `Cc1ccc(S(=O)(=O)N2CCCc3cc(NS(=O)(=O)c4cc(F)ccc4F)ccc32)cc1`?
D2 ag-2: -2; D2 PAM-2: 11

How did O=C(CCCc1ccccc1)c1ccccc1 do in these assays?
D2 ag-1: -1; D2 PAM-1: -6; D2 ag-2: 0; D2 antagonist: -12; D2 PAM-2: 26

How did CCCc1cc(=O)[nH]c(SCc2nc(-c3ccc(C)cc3)no2)n1 do in these assays?
D2 ag-2: -1; D2 PAM-2: -3

Results for CNC(=O)C[C@H]1C(=O)N(CCc2ccccc2)C[C@@H]1CSC ?
D2 ag-1: -6; D2 PAM-1: 5

What do the screens show for `Cc1ccc(C(=O)O/N=C(\N)c2ccc(Br)cc2)cc1`?
D2 ag-1: inconclusive; D2 PAM-1: 28; D2 ag-2: 1; D2 antagonist: 34*; D2 PAM-2: -22

What do the screens show for `CCCN(CCO)CCCc1ccccc1`?
D2 ag-1: 0; D2 PAM-1: -22; D2 ag-2: 0; D2 antagonist: -3; D2 PAM-2: 6

How did COC(=O)c1[nH]c2cc(C)ccc2c1NC(=O)CN1CCOCC1 do in these assays?
D2 ag-1: 0; D2 PAM-1: 0; D2 ag-2: -1; D2 antagonist: 5; D2 PAM-2: -15

What do the screens show for `Cc1c(/C=C(\C#N)C(=O)NCc2ccccc2)cc(C#N)n1C`?
D2 ag-1: -6; D2 PAM-1: -19; D2 ag-2: 0; D2 antagonist: 37*; D2 PAM-2: -18

What do the screens show for `CC1=C(C(N)=O)C(c2cccc(Br)c2)n2nc(SCc3ccccc3Cl)nc2N1` (stereo unspecified)?
D2 ag-2: 1; D2 PAM-2: 5

How did COc1ccccc1N=Cc1nc(-c2ccccc2)oc1OC(C)=O do in these assays?
D2 ag-1: -1; D2 PAM-1: 5; D2 ag-2: 0; D2 antagonist: 50*; D2 PAM-2: -9

How did O=C(NCc1cccc(F)c1)c1ccc2nc(N3CCCCC3)sc2c1 do in these assays?
D2 PAM-2: 3

How did COCC1CCCN(Cc2cn(-c3ccccc3F)nc2-c2cc(C)sc2C)C1 (stereo unspecified) do in these assays?
D2 ag-1: -4; D2 PAM-1: -19; D2 ag-2: 2; D2 antagonist: 41*; D2 PAM-2: -17

What do the screens show for `CNC(=O)c1nnc(Cc2ccc(F)cc2)o1`?
D2 ag-1: -5; D2 PAM-1: -2; D2 ag-2: -1; D2 antagonist: 58*; D2 PAM-2: 0

What do the screens show for `COc1ccccc1CNCC(=O)NCc1ccc(C)cc1`?
D2 ag-1: -2; D2 PAM-1: -27; D2 ag-2: 0; D2 antagonist: 52*; D2 PAM-2: -26

What do the screens show for `CCOc1ccccc1NC(=O)Cn1c(=O)n(Cc2ccccc2)c(=O)c2c(C)c(C)sc21`?
D2 PAM-2: -4

Results for COc1cc(CNCc2ccccc2)c(Br)cc1OC1CCCC1 ?
D2 ag-1: -3; D2 PAM-1: -22; D2 ag-2: -1; D2 antagonist: 51*; D2 PAM-2: -26

What do the screens show for `COc1ccnc(Oc2ccc(F)cc2)c1C(=O)N/C=N/OCc1cccc(F)c1`?
D2 ag-1: 0; D2 PAM-1: -1; D2 ag-2: 3; D2 antagonist: 9; D2 PAM-2: -2

Results for CC(CN(C)C)CN1c2ccccc2CCc2ccccc21 (stereo unspecified) ?
D2 ag-1: -8; D2 PAM-1: -5; D2 ag-2: 4; D2 antagonist: 73*; D2 PAM-2: -24

What do the screens show for `O=C(Nc1cc(S(=O)(=O)N2CCOCC2)ccc1N1CCCC1)C1CC1`?
D2 ag-1: -4; D2 PAM-1: -2; D2 ag-2: 2; D2 antagonist: 54*; D2 PAM-2: 5

Results for CCOc1ccc(CNC(=O)C2CCCN(S(=O)(=O)N3CCC(C)CC3)C2)cc1OC (stereo unspecified) ?
D2 ag-1: 0; D2 PAM-1: -3

What do the screens show for `O=S(=O)(c1ccc(Cl)cc1)N(CCCN1CCOCC1)Cc1cccs1`?
D2 ag-1: 3; D2 PAM-1: -18; D2 ag-2: 0; D2 antagonist: 43*; D2 PAM-2: -24

How did CCc1nnc(NC(=O)CSc2nnc(Cc3ccccc3)o2)s1 do in these assays?
D2 ag-1: 1; D2 PAM-1: 0; D2 ag-2: 0; D2 antagonist: 6; D2 PAM-2: -1

Results for COc1cccc(/C=C/C(=O)OCC(=O)Nc2cc(C(F)(F)F)ccc2Cl)c1 ?
D2 ag-1: -1; D2 PAM-1: -3; D2 ag-2: 2; D2 antagonist: 34*; D2 PAM-2: -7

What do the screens show for `Cc1ccc(S(=O)(=O)NCCSc2nncn2C)cc1`?
D2 ag-1: 1; D2 PAM-1: -4; D2 ag-2: 0; D2 antagonist: -16; D2 PAM-2: 35*

Results for COc1cc(CNc2ccc3[nH]c(=O)[nH]c3c2)cc(Br)c1OCc1ccccc1F ?
D2 ag-1: 11; D2 PAM-1: -2; D2 ag-2: 1; D2 antagonist: -5; D2 PAM-2: 44*!

What do the screens show for `Cc1cc(C)nc(N/N=C/c2ccccc2)n1`?
D2 ag-1: -3; D2 PAM-1: -5; D2 ag-2: 1; D2 antagonist: 44*; D2 PAM-2: 6

What do the screens show for `COC(=O)c1cc2sc(C)cc2n1Cc1nc(-c2ccc(C)cc2)oc1C`?
D2 PAM-2: 6
